# G9a inh – inhibitors of human histone lysine methyltransferase G9a; AID 504332; Potency, µM (highest dose often 102 µM), inactives show at the highest dose activity, negative = inhibition, hits mostly inhibitors; Q96KQ7; hit rate 8.8% among 350,000; G9a H3K9 monomethylation, AlphaScreen, 2 h; further: on the % scale 0 is the no-effect control and ±100 the full control effect; nearly all actives have a fitted effect of over 75% in size
# Target sequence (Q96KQ7 913-1193 limits assumed): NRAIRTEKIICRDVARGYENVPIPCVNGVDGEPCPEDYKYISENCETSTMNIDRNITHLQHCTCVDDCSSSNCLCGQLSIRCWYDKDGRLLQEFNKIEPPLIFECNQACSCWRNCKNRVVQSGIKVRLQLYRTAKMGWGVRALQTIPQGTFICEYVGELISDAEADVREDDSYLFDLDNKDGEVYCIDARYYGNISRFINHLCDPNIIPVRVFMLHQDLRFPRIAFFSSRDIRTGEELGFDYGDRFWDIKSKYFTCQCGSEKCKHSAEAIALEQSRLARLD
#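 Using a bead-based AlphaScreen, monomethylated H3K9 product from 2 h room-temperature reactions (G9a 20 nM, peptide 500 nM, SAM 20 uM) was detected with 0.5 ug/mL rabbit anti-H3K9me1 antibody.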
# JMJD2A Tudor – inhibitors of human JMJD2A Tudor domain. O75164. AlphaScreen JMJD2A-Tudor / H3K4me3 peptide binding. Potency, µM (top dose mostly 114 µM), for the others: top-dose activity change, negative = inhibition, hits mostly inhibitors. hit rate 4.4% among 390,000; further: on the % scale 0 is the no-effect control and ±100 the full control effect; nearly all actives have a fitted effect of over 50% in size
# BAZ2B block – inhibitors of human BAZ2B bromodomain. AID 504333. AlphaScreen BAZ2B-H3K14Ac peptide displacement. Potency, µM (titrated, usually from 114 µM), for inactives: at the highest dose activity change, negative = inhibition, actives largely listed as inhibitors. hit rate 4.4% among 360,000; further: on the % scale 0 is the no-effect control and ±100 the full control effect; nearly all actives have a fitted effect of over 60% in size
#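 Inhibition is scored as reduced AlphaScreen emission. The BAZ2B/b-H3(5-23)K14Ac complex (50 nM each) in PBS pH 7.4, 0.01% Tween-20 meets compound (up to 110 uM) for 30 min at RT before bead addition.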
# Sfp inh – inhibitors of Bacillus subtilis Sfp phosphopantetheinyl transferase | Biochemical Sfp PPTase activity, qHTS | hit rate 3.5% among 310,000 | Potency, µM, inactives show largest response in the series, negative = inhibition, usual class: inhibitors | AID 1490 | Q9F4F7;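 further: the enzyme is Sfp with the accession as filed and its product quenches rhodamine fluorescence; 0% = enzyme reaction without inhibitor and -100% = no enzyme wells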
#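 Compounds were incubated with enzyme (final 15 nM) for 15 min at room temperature before substrate addition started the reaction. Fluorescence at 525 nm excitation, 598 nm emission was recorded immediately and after 30 minutes.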
# HP1b binding inh – inhibitors of HP1-beta chromodomain binding to methylated histone tails; P83916; AlphaScreen HP1-beta / biotin-H3K9me3 peptide binding; Potency, µM (titrated, usually from 114 µM), inactives show top-dose activity change, negative = inhibition, usual class: inhibitors; hit rate 0.56% among 390,000; AID 540317; further: nearly all actives have a fitted effect of over 70% in size
# Target sequence (P83916 whole entry, looked up): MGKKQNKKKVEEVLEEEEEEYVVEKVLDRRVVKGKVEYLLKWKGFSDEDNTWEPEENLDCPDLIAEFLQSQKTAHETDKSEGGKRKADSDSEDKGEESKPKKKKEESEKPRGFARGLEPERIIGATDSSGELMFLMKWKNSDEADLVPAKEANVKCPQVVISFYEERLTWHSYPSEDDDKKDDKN
#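 Compound inhibition of the preformed complex between 50 nM HP1-beta and 50 nM biotinylated H3K9me3 peptide was read by AlphaScreen. Buffer was PBS pH 7.4 with 0.01% Tween-20. Incubations ran 30 min at room temperature, with 10 ug/mL donor/acceptor beads.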
# Numbers without * were called inactive; u = inconclusive; x = not tested or not shown; ! = repeats disagree; [ ] = dose if it differs, or a comment. A selection: hits, their analogues and other compounds. The true share with any hit is near 12%. The call rests on the fitted dose curve; in most records, active means well fitted curve in the direction sought with a large enough effect; inconclusive means small, poorly fitted or top-dose-only effect, or another doubt; inactive means no such curve, though single readings can be large; an effect the other way counts as inactive or inconclusive. Potency means the concentration at half of the fitted maximal effect.
SMILES,G9a inh,JMJD2A Tudor,BAZ2B block,Sfp inh,HP1b binding inh
CN1C(=O)C(=Cc2cccnc2)C(=O)N(C)C1=O,x,-8.3%,-4.8%,39.8µM*,13.1%
O=c1c2cc([N+](=O)[O-])ccc2nc(CN2CCOCC2)n1-c1ccccc1F,2.82µM*,x,-35.9%,22.4µM*,x
Cc1ccc(N2C(=O)NC(=O)/C(=C\c3ccsc3)C2=O)cc1C,u,x,5.1%,50.1µM*,x
O=C1[C@H]2[C@@H](C3CC3)N3C(=O)CN(CC4CC4)C(=O)[C@@]3(Cc3ccccc3)[C@H]2C(=O)N1c1ccccc1,x,-10.1%,x,x,45.2%
O=C(O)CNC(=O)C(CS)Cc1ccccc1 (stereo not drawn),-6.9%[59 µM],-30.9%,7.2%,0.794µM*,11.6%
Cc1cc(/C=C2/C(=O)NC(=O)N(c3ccc(Br)cc3)C2=O)c(C)n1C,-4.3%,-12.3%,-8.4%,6.0%,8.8%
O=C1NC(=O)[C@]2(Cc3ccccc3N3CCN(c4ccccc4)CC32)C(=O)N1c1ccccc1 (stereo partly drawn),3.16µM*,u,-30.5%,-3.0%,13.9%
COc1ccc(C[C@H]2c3cc(OC)c(OC)cc3CCN2C)cc1OC,16.2%[21.5 µM],x,x,12.9%,x
CCC1C=CC=CC[C@H](C)[C@@H](O)[C@](C)(O)C(=O)[C@@H](C)[C@H](O)[C@@H](C)C(=O)[C@H](C)[C@@H](O)[C@H](C)C=CC(=O)OC2[C@@H](C)C(CC1)OC1(CC[C@@H](C)C(C[C@H](C)O)O1)[C@@H]2C (stereo partly drawn),-21.0%[12.7 µM],x,-25.3%,x,x
CN(C)c1nc(-c2ccccc2)[n+](C)s1,3.16µM*,-18.3%,1.3%,17.8µM*,0.8%
CN(C)[C@@H]1C(=O)C(C(N)=O)=C(O)[C@@]2(O)C(=O)C3=C(O)c4c(O)ccc(Cl)c4[C@@](C)(O)[C@H]3C[C@@H]12,u,56.2µM*,17.8µM*,-21.7%,18.4%
ClCC1C(CCl)C2(Cl)C(Cl)=C(Cl)C1(Cl)C2(Cl)Cl (stereo not drawn),x,x,x,-14.8%,x
O=C(Nc1sc2c(c1C(=O)Nc1ccc(Cl)cc1)CCCC2)c1cccs1,20.8%[59 µM],-8.8%,-1.9%,x,23.6%
COc1ccc(N2C(=O)/C(=C/C=C/c3ccccc3[N+](=O)[O-])C(=O)NC2=S)cc1,6.31µM*,12.6µM*,50.1µM*,35.5µM*,25.1µM*
N#CC(C#N)=NNc1ccc([N+](=O)[O-])cc1,31.6µM*,u,39.8µM*,8.6%,u
CC(=O)O[C@H]1C(=O)[C@@]2(C)C([C@H](OC(=O)c3ccccc3)[C@]3(O)C[C@H](OC(=O)[C@H](O)[C@@H](NC(=O)c4ccccc4)c4ccccc4)C(C)=C1C3(C)C)[C@]1(OC(C)=O)CO[C@@H]1C[C@@H]2OC(=O)[C@H](C)NC(=O)c1ccc(-c2c3ccc(=O)cc-3oc3cc(O)ccc23)c(C(=O)O)c1 (stereo partly drawn),52.9%[12.7 µM],x,x,-1.3%,x
O=C1NC(=O)N(Cc2ccco2)C(=O)/C1=C/c1ccc(-c2cccc([N+](=O)[O-])c2)o1,3.16µM*,14.1µM*,35.5µM*,20µM*,u
COc1cccc(NC(=O)c2ccc[n+](C)c2)c1,39.8µM*,u,-25.2%,-0.9%,38.8%
Cc1ccc(NS(=O)(=O)c2ccc(OCC(=O)N3CCN(C)CC3)cc2)cc1,x,-10.3%,-12.0%,-0.6%,18.1%
CC1C(=O)OC2CCN3CC=C(COC(=O)[C@](C)(O)[C@]1(C)O)C23 (stereo partly drawn),-9.9%[2.33 µM],x,x,32.8%,x
CC(C)[C@H](NC(=O)[C@H](CCC(=O)O)NC(=O)[C@H](Cc1ccccc1)NC(=O)[C@H](C)NC(=O)[C@@H](N)Cc1ccc(O)cc1)C(=O)N[C@H](C(=O)NCC(N)=O)C(C)C,26.9%[59 µM],x,x,-23.9%,x
Cc1ccc2nsnc2c1NS(=O)(=O)c1c(C)ccc2nsnc12,50.1µM*,-27.1%,u,-8.6%,20.0%
O=C1CC2(CCCC2)CC(=O)N1CCCCN1CCN(c2ncccn2)CC1,12.6µM*!,-2.9%,-1.9%,1.7%,39.6%
N/C(=N\[N+](=O)[O-])N/N=C/c1ccc(O)cc1,3.1%,0.0%,-2.9%,-1.2%,22.9%
CN(C)c1ccc(NC(=O)CN2C(=O)CN=C(c3ccccc3)c3cc(Cl)ccc32)cc1,39.8µM*,28.2µM*,35.5µM*,79.4µM*,u
SMILES,G9a inh,JMJD2A Tudor,BAZ2B block,Sfp inh,HP1b binding inh
Nc1ncnc2c1ccn2[C@@H]1O[C@H](CO)[C@@H](O)[C@H]1O,x,-10.9%,x,8.6%,44.7%
COc1ccc(C=C2C(=O)N(C)C(=O)N(C)C2=O)cc1CSc1ccccn1,44.7µM*,u,-23.2%,44.7µM*,39.6%
CCCc1nc2ccccc2c(=O)n1-c1cccc(OC)c1,24.6%,-3.1%,5.1%,6.0%,24.2%
C(#CCN1CCOCC1)COC/C=C/c1ccccc1,44.7µM*,-15.0%,0.8%,-0.8%,1.5%
NC[C@@H]1O[C@H](O[C@H]2[C@H](O)[C@@H](O[C@H]3[C@H](O)[C@H](N)C[C@H](N)[C@H]3O[C@@H]3O[C@H](CO)[C@@H](O)[C@H](O)[C@@H]3N)O[C@H]2CO)[C@@H](N)[C@H](O)[C@@H]1O,29.0%[21.5 µM],x,x,17.1%,x
C=C1C2C[C@]3(C4CC5[C@@]6(C)CC[C@H](O)[C@@]5(C3CC2=O)C4[N+]([O-])(CC)C6)[C@@H]1O (stereo partly drawn),x,x,x,10.0%,x
CN(C)[C@@H]1C(=O)C(C(N)=O)=C(O)[C@@]2(O)C(=O)C3=C(O)c4c(O)cccc4[C@@](C)(O)C3C[C@@H]12 (stereo partly drawn),10µM*,10µM*,25.1µM*,x,5.3%
CCCCC/C=C\C/C=C\C/C=C\CCCCC(=O)NCCO,x,x,x,1.9%,x
Cc1ccc(Cl)cc1N1CCN(C(=O)c2cn(CC(C)C)c(=O)c3c2c2ccccc2n3C)CC1,u,-30.4%,u,x,11.7%
CCN[C@]1(c2cccs2)CCCCC1=O,18.0%[21.5 µM],x,x,2.1%,x
CCN(CC)CCCNC(=O)c1c(O)c2ccccc2n(Cc2ccccc2)c1=O,-21.8%[0.501 µM],-30.3%,u,-8.3%,22.4%
O=C1NC(=S)NC(=O)C1=Cc1cccn1-c1ccc(O)cc1,7.08µM*,25.1µM*,-28.1%,17.8µM*,u
CCN1C[C@]2(C)CC[C@H](OC)[C@]34C5C[C@@H]6CC[C@@](O)(C5C(=O)O6)C(C13)[C@@H](OC(=O)c1ccccc1)C24,x,x,x,9.1%,x
CCC1COC(Cn2cncn2)(c2ccc(Cl)cc2Cl)O1 (stereo not drawn),x,x,x,-22.6%,x
Cc1cc(C=C2C(=O)N(C)C(=S)N(C)C2=O)c(C)n1-c1ccncc1,50.1µM*,44.7µM*,-25.0%,39.8µM*,u
c1cc2cc(c1)C[n+]1ccc(c3ccccc31)NCc1ccc(cc1)CNc1cc[n+](c3ccccc13)C2,x,x,x,2.1%,x
CCCOP(=O)(c1ccc(N(C)C)cc1)C(O)c1ccc(Cl)cc1Cl (stereo not drawn),-8.0%,u,-27.5%,-9.6%,-16.5%
COP(=O)(OC)[C@@H](O)C(Cl)(Cl)Cl,30.5%[21.5 µM],x,x,19.5%,x
CCOc1ccc(CC2C(=O)NC(=O)N(c3ccc(CC)cc3)C2=O)cc1 (stereo not drawn),u,-2.2%,-29.5%,56.2µM*,22.2%

# High-throughput results (PubChem)
